HCV inh = qHTS Assay for Inhibitors of Hepatitis C Virus (HCV) | 340,000 compounds, 3.4% hits | AID 651820, 2012 | Potency, µM (top dose mostly 41.8 µM), for the others: at the highest dose activity change, negative = inhibition, actives largely listed as inhibitors | Huh7.5.1 HCVcc-Cre infection, luciferase reporter, 44 h; also: potency is read from the fitted curve at half-maximal effect
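Cells seeded at 1,000/well and cultured 4 h, then compounds added followed by HCVcc-Cre virus (~0.5 moi). After 44 h further culture, luciferase substrate was added, plates held 15 min at room temperature, and luminescence read for 15 sec.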
Pf growth 48h = Primary qHTS for delayed death inhibitors of the malarial parasite plastid, 48 hour incubation. 310,000 compounds, 5.9% hits. Potency, µM (top dose mostly 28.7 µM), for inactives: at the highest dose activity change, negative = inhibition, most hits filed as inhibitors. P. falciparum luciferase growth in erythrocytes, 48 h; also: potency is read from the fitted curve at half-maximal effect
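Here the parasites carry a stable luciferase gene and grow inside erythrocytes in Albumax-based RPMI medium with compound for one erythrocytic cycle. Activity is scored as loss of luminescent signal.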
Pf growth 96h = Primary qHTS for delayed death inhibitors of the malarial parasite plastid, 96 hour incubation; Potency, µM (series often up to 28.7 µM), without a hit: at the highest dose activity change, negative = inhibition, hits mostly inhibitors; 320,000 compounds, 6.9% hits; AID 504834, 2011; P. falciparum luciferase reporter growth, 96 h; also: potency is read from the fitted curve at half-maximal effect
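Parasite growth measured via integrated firefly luciferase reporter in P. falciparum. Infected erythrocytes at 2% hematocrit, 0.05% parasitemia final were treated 96 hours at 37 C under 5% CO2, and luminescence was read.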
HCMV antiviral = qHTS Assay for inhibitors of the human cytomegalovirus (HCMV) | HFF cells, HCMV-luciferase reporter, 72 h; active compounds read low | activity change, negative = inhibition, % at 57.5 µM | 410,000 compounds, 4.5% hits | AID 1259415, 2018; in the data active = activity change below about -60%; inconclusive = no clear call, values can overlap the other calls; inactive = above about -39%
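Compounds were evaluated in HFFs infected with an HCMV luciferase reporter virus (MOI 1 PFU/cell). Luciferase in lysates collected 72 h post infection served as the replication measure.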
* = called active by the depositor; ! = repeats disagree; [ ] = dose if it differs, or a comment. Hits are enriched below; roughly 13% of the tested compounds scored in any of these assays. Unless noted, calls follow the shape of the dose curve; as a rule, active = well fitted inhibition curve with a large enough effect; inconclusive = small, poorly fitted or top-dose-only effect, or another doubt; inactive = no such curve, though single readings can be large or run the other way. % is scaled to controls: 0 for no effect and ±100 for the full control effect.

`Cc1cc2occ(CC(=O)N(CC(C)C)c3c(N)n(Cc4ccccc4)c(=O)[nH]c3=O)c2cc1C` gave HCV inh -9.7%, Pf growth 48h 16.5µM*, Pf growth 96h -6.9% and HCMV antiviral -20.0.
`Cc1cc(C(=O)N/N=C/c2ccc([N+](=O)[O-])s2)n[nH]1` gave HCV inh 10µM*, Pf growth 48h inconclusive, Pf growth 96h 2.08µM* and HCMV antiviral -90.9*.
`Cc1ccc(NC(=O)C2CCCN2S(=O)(=O)c2cccc3nsnc23)cc1Cl` (centres undefined) gave HCMV antiviral -21.2.
O=C(NCCCN1CCN(c2ccc(F)cc2)CC1)c1cccc(N2CCCC2=O)c1 was read as HCV inh -6.0%, Pf growth 48h 11.7µM* and HCMV antiviral 10.8.
Screening Cc1nnc(NC(=O)CSc2nccn2Cc2ccc(Cl)cc2)s1 returned HCMV antiviral 2.0.
For CCC(C)(C)NC(=O)c1ccc(S(=O)(=O)N(C)c2ccccc2OC)cc1 the results were HCV inh inconclusive, Pf growth 48h -24.8%, Pf growth 96h -8.2% and HCMV antiviral 28.9.
Screening CC1CCN(S(=O)(=O)c2ccc3c(c2)N(CC(=O)NCc2cccnc2)C(=O)CS3)CC1 returned HCV inh 10.1%, Pf growth 48h -19.1%, Pf growth 96h 102.1% and HCMV antiviral -28.2.
For COc1ccc(S(=O)(=O)N2CCOCC2)cc1Cl the results were HCV inh 24.8%, Pf growth 96h inconclusive and HCMV antiviral -5.9.
For NS(=O)(=O)c1ccc(CCNC(=O)CSc2nc3ccsc3c(=O)n2C2CC2)cc1 the results were HCV inh -0.7%, Pf growth 48h -5.9%, Pf growth 96h 50.2% and HCMV antiviral -7.8.
`COc1ccc(-c2nc3ccc(C4=C(C)CC(=O)NN4)cc3[nH]2)cc1` gave Pf growth 48h inconclusive and Pf growth 96h 7.57µM*.
Cc1ccc2[nH]c(=O)c(CN(CCO)Cc3nnnn3CCc3ccccc3)cc2c1 was read as HCV inh 5.5%, Pf growth 48h 7.7%, Pf growth 96h 8.28µM* and HCMV antiviral -10.6.
Screening O=C(Cn1cc(C(=O)c2ccco2)c2ccccc21)Nc1ccccc1F returned HCV inh -21.1%, Pf growth 48h inconclusive, Pf growth 96h 0.0% and HCMV antiviral -74.7*.
CCOC(=O)c1[nH]c2ccccc2c1NC(=O)c1ccc(S(=O)(=O)N2CCCC2)cc1 was read as HCV inh -7.9%[8.37 µM], Pf growth 48h inconclusive, Pf growth 96h 11.7µM* and HCMV antiviral 96.4.
`CC1=Nc2ccc(C)c3nc(C)cc(c23)N1c1ccc(C)cc1` gave HCV inh -20.7% and HCMV antiviral 9.4.
For CC[C@@]1(C(=O)OC)N[C@H](CN(C)C(=O)Nc2ccc(C(F)(F)F)cc2)[C@@H]2C(=O)N(Cc3ccccc3)C(=O)[C@@H]21 the results were HCV inh 7.0% and HCMV antiviral -11.6.
For COc1cc(CCC(=O)OCC(=O)Nc2sccc2C(N)=O)cc(OC)c1OC the results were HCV inh 12.6µM*, Pf growth 48h 0.0%, Pf growth 96h 18.0% and HCMV antiviral -15.6.
Screening CCOc1ccccc1NC(=O)Nc1ccc2nc(N3CCN(C)CC3)cc(C)c2c1 returned HCMV antiviral -105.6*.
COc1ccc(-c2nc3sc(CCNC(=O)c4ccccc4C)c(C)n3n2)cc1 was read as HCMV antiviral 17.6.
COc1ccc(OC)c(NC(=O)CCc2nc(-c3ccc(C)cc3)no2)c1 was read as HCMV antiviral -31.8.
CC(=O)c1cc(-c2ccccc2)n(CCC(=O)NC2CCCCC2)c1C was read as HCV inh 5.3%, Pf growth 48h 2.8%, Pf growth 96h 10.4µM* and HCMV antiviral inconclusive.
For COc1ccc(CCC(=O)NCc2nc3cccnc3n2Cc2ccc(OC)cc2)cc1 the results were HCMV antiviral 5.5.
`CN(C)C(=O)CCc1ccc2c3c([nH]c2c1)[C@]1(CCC2CCCC2)[C@@H](C(=O)N2CCOCC2)C[C@H](CC(=O)NCC24CC5CC(CC(C5)C2)C4)C(=O)N1CC3` gave HCV inh -1.9% and HCMV antiviral -13.8.
Screening COc1ccccc1N(CN1CCCC1=O)C(=O)c1c(F)cccc1Cl returned HCV inh -13.9%, Pf growth 48h inconclusive, Pf growth 96h 15.8% and HCMV antiviral 13.7.
For CCc1ccc(-c2nn(CC(=O)NC3CCCCC3)c3c2cnc2ccc(F)cc23)cc1 the results were HCMV antiviral 15.2.
For CC(=O)c1ccc(NS(=O)(=O)c2ccc(Br)s2)cc1 the results were HCMV antiviral 0.3.
CCOC(=O)/C(C#N)=C(/C)c1ccc(OC)cc1 was read as HCV inh 31.6µM*, Pf growth 48h -4.2%, Pf growth 96h 15.1% and HCMV antiviral 14.3.
For Cc1cc2ncn(C(=O)N3CCCCCC3)c2cc1C the results were HCV inh 18.9%, Pf growth 48h 52.6%, Pf growth 96h 7.38µM* and HCMV antiviral 12.1.
`CCOc1ccc(C2C(C(=O)Nc3ccc(C)cc3C)=C(C)Nc3c(C(=O)Nc4ccc(C)cc4)cnn32)cc1OC` (centres undefined) gave HCMV antiviral -11.8.
CC(=O)Nc1ccc(N2Cc3ccccc3C2)cc1 was read as HCV inh 8.4%, Pf growth 48h 64.7%, Pf growth 96h inconclusive and HCMV antiviral 8.4.
Screening O=C(CCn1nc(-c2ccccc2)c2ccccc2c1=O)NN1CCOCC1 returned HCV inh 19.5%, Pf growth 48h 8.7%, Pf growth 96h 107.2% and HCMV antiviral -70.4*.
Screening Cc1cc(O)c(C(c2cccc(Cl)c2)N2CCN(c3ccccc3)CC2)c(=O)n1Cc1ccco1 (centres undefined) returned HCMV antiviral 14.0.
CCC(C(=O)Nc1nnc2n1CCS2)c1ccccc1 (centres undefined) was read as HCMV antiviral 13.5.
Screening CCC1CN(C(=O)Nc2ccc(C)c(F)c2)c2ccccc2S1 (centres undefined) returned HCMV antiviral 21.7.
For COc1ccc(OCC(=O)NCCS(=O)(=O)N2CCN(c3cccc(Cl)c3)CC2)cc1 the results were HCMV antiviral -38.6.
Clc1ccc2nc(N3CCNCC3)nc(-c3ccccc3)c2c1 was read as HCV inh 10µM*, Pf growth 48h 11.7µM*, Pf growth 96h 9.0%[5.75 µM] and HCMV antiviral inconclusive.
`Cc1cc(NC(=O)NC(=O)c2cccc(OC(F)(F)C(F)F)c2)n[nH]1` gave HCV inh -7.9%, Pf growth 48h 104.3%, Pf growth 96h inconclusive and HCMV antiviral 23.5.
Cc1nc2nc(NC(=O)c3ccc(F)cc3)[nH]n2c(=O)c1Cc1ccccc1 was read as HCMV antiviral 3.4.
`CCCc1ccc(-c2cc(C(=O)N3CCN(c4ccccn4)CC3)c3ccccc3n2)cc1` gave HCV inh inconclusive, Pf growth 48h 5.7%, Pf growth 96h 5.22µM* and HCMV antiviral -64.4*.
COc1ccc(O)c(C(=O)c2cnn(S(=O)(=O)c3ccc(C)cc3)c2)c1 was read as HCV inh -5.5%, Pf growth 48h 2.1%, Pf growth 96h -28.3% and HCMV antiviral -73.9*.

Assay outcomes deposited in PubChem by National Center for Advancing Translational Sciences (NCATS).
